Experimental data published in PMC10726135, “HNF4α isoforms regulate the circadian balance between carbohydrate and lipid metabolism in the liver”.
Over roughly 18,000 sequences, “log2 normalized intensity” has its median near 0.39; the highest 2% begin near 6.6. Only a selection was taken, and the highest values are over-represented in it overall.

These sequences were tested against T1, HNF4alpha2 (COS-7 nuclear extract) (Homo sapiens, UniProt P41235 1-474) (assay: protein-binding microarray; COS-7 nuclear extract on double-stranded Agilent 4x180k PBM; binding buffer, salt, pH and temperature not given in the material; high values mean tight binding). Details: chain copies: 2; label: 3' end of strand 1 on the slide; dsDNA, one strand shown.
T1 sequence: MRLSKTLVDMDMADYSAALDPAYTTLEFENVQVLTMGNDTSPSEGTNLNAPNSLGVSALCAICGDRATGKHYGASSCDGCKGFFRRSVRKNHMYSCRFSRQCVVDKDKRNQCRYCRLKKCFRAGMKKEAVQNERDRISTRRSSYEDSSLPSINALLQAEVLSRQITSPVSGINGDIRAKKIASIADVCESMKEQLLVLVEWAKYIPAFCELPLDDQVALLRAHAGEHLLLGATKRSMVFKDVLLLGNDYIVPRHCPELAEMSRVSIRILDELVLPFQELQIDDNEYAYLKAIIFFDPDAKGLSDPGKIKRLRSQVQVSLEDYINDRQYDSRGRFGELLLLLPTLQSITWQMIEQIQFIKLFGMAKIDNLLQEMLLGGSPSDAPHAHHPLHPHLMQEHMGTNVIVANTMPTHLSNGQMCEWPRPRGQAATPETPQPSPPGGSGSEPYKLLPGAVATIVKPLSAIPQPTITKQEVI
Method in brief: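 COS-7 cells were transiently transfected by CaPO4 with an expression vector for a human HNF4α isoform, and nuclear extracts were prepared from them. The extracts were applied to a custom Agilent SurePrint G3 4x180k array of double-stranded ~60-nt oligonucleotides, with ~44,000 test sequences spotted in quadruplicate. An Agilent G2565CA scanner imaged bound HNF4α at 2-µm resolution. Binding signal is the background-corrected, normalized gProcessedSignal from Agilent software.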

Sequence | binding signal [log2 normalized intensity]
CATTGACTTTGCCTTTTGGCTAAAGTCCAAGCCTAGGGAGATTAGAGTATCGGTCGA | 4.16
CTTTGCTCCCACCCTGCAATTCCCCTGGGCGCCTAGGGAGATTAGAGTATCGGTCGA | 3.29
GGGAGGAGGGCAACCTTTGAACTGGGTCTTGCCTAGGGAGATTAGAGTATCGGTCGA | 4.09
GAGGCAGCAAGGTCAAAGTGCGTCCTGTGGGCCTAGGGAGATTAGAGTATCGGTCGA | 3.92
CTTGACGCTAACTTCCAGATCAAAGGACATGCCTAGGGAGATTAGAGTATCGGTCGA | 0.608
TTTTAAGGTCTGGCATTCTTTTTGACCTTTGCCTAGGGAGATTAGAGTATCGGTCGA | 7.55
GGGCGTGTGTTAGACTTTGGACCTGGCCTGGCCTAGGGAGATTAGAGTATCGGTCGA | 7.25
ACTTTGACCTTGGCACTGAAGAATGTCTAAGCCTAGGGAGATTAGAGTATCGGTCGA | 1.8
CACAAATTGGAGAGCATCTTGGACTTGGGAGCCTAGGGAGATTAGAGTATCGGTCGA | 2.73
ACCCTGAATGTGTGCTGGCCTGGTTCCTTCGCCTAGGGAGATTAGAGTATCGGTCGA | 0.887
GGGCCCTGACCTCAAGTGACCTTTGACCTCGCCTAGGGAGATTAGAGTATCGGTCGA | 12.1
AAACTTTAGTAGTCCAAAGCTCAGATTGCCGCCTAGGGAGATTAGAGTATCGGTCGA | 0.566
GATTGGACTTTGGCCTGTGAATCCACATTCGCCTAGGGAGATTAGAGTATCGGTCGA | 5.98
AAAAGTGACCTTTGCTCCAGTTCCCAATAAGCCTAGGGAGATTAGAGTATCGGTCGA | 5.9
CCTCCATTAACTAACCTTTGAACCAGATGGGCCTAGGGAGATTAGAGTATCGGTCGA | 4.77
AGTGCTGCATGCAAAAAGGCTGACCTTTGAGCCTAGGGAGATTAGAGTATCGGTCGA | 7.82
TCAGTCTGGTTGAGGCAAGCAAAAGCCAAGGCCTAGGGAGATTAGAGTATCGGTCGA | -0.985
CTTGTAAGCCACAGTACAAAGGTGAGCTTTGCCTAGGGAGATTAGAGTATCGGTCGA | 3.57
GTTATCTAATGGAGAGGATGGGGACAAAGGGCCTAGGGAGATTAGAGTATCGGTCGA | 1.47
CATGTGGGTCCAAAGAACATTGCATTCCTTGCCTAGGGAGATTAGAGTATCGGTCGA | 1.55
AATTCATCTCTAAGCTACTGAAAATGACCTGCCTAGGGAGATTAGAGTATCGGTCGA | 3.39
AATGGGCAAAGGTCACAAGAGGTGCTGTGTGCCTAGGGAGATTAGAGTATCGGTCGA | 4.69
GGATGCCCTTTGACCTCTGCTTCCTGCTACGCCTAGGGAGATTAGAGTATCGGTCGA | 5.58
TCTGCAGACATGGACTCTGGGATCTCAGGGGCCTAGGGAGATTAGAGTATCGGTCGA | 1.24

Sequence | binding signal [log2 normalized intensity]
CTCATTCTTGGAATGCATTGCAAGTCGTATGCCTAGGGAGATTAGAGTATCGGTCGA | 1.17
CTGCTTTTGGAATTTGACCTCATTTGCTCCGCCTAGGGAGATTAGAGTATCGGTCGA | 5.7
TCCTTTTGACCACAGTTATCTCCCCAGCTTGCCTAGGGAGATTAGAGTATCGGTCGA | 2.47
TGAGTAGTGTACGTTGTACCCCACAGGTATGCCTAGGGAGATTAGAGTATCGGTCGA | 2.94
ATACTTAGGATTTTTGTGCCTCTTTGGTGAGCCTAGGGAGATTAGAGTATCGGTCGA | 1.13
ATTTTTCCCTTTGATATTTATCAAGATGAAGCCTAGGGAGATTAGAGTATCGGTCGA | 0.736
GCTCTCCGTGGACTTTGCCCCCTACAGTTTGCCTAGGGAGATTAGAGTATCGGTCGA | 9.73
CATGACCTTTGGACTGTGACCCCACCTCTCGCCTAGGGAGATTAGAGTATCGGTCGA | 7.45
ATGACCTTTACCCCCATTTGGTAATGGGCCGCCTAGGGAGATTAGAGTATCGGTCGA | 4.83
TTCCAGGGATGTTTGGCAGCTGAGGATTGTGCCTAGGGAGATTAGAGTATCGGTCGA | 1.61
GGATAATGATAAAGAGATTGGACTTTGGCCGCCTAGGGAGATTAGAGTATCGGTCGA | 8.99
AGCAGATGGCCAGCCTTTGGACTTTGAACTGCCTAGGGAGATTAGAGTATCGGTCGA | 10.7
TTAATAGAAGAAAGCCCTTTTTGGAATGTGGCCTAGGGAGATTAGAGTATCGGTCGA | 0.655
AATGATGATGACTTTTGACCCCAGGGGAAAGCCTAGGGAGATTAGAGTATCGGTCGA | 5.51
TCTTCCTTTCTATCAGCTCTCCGTGGACTTGCCTAGGGAGATTAGAGTATCGGTCGA | 3.08
TTGCCCTTCTTGGATGCCCTTCCCTAACCCGCCTAGGGAGATTAGAGTATCGGTCGA | 2.66
TGTTACTTATAAATAATCTCAACCATACAAGCCTAGGGAGATTAGAGTATCGGTCGA | -0.991
TTAGATCAGAGGTCTAATTCCCAAGGGTATGCCTAGGGAGATTAGAGTATCGGTCGA | -0.435
TTTGAAGTTTAGAGATGCCTATAGGGTCTTGCCTAGGGAGATTAGAGTATCGGTCGA | 0.736
CCTTATGACGGACAAAGGGCTCTCTCACCAGCCTAGGGAGATTAGAGTATCGGTCGA | -0.701
ATCTAAGATTCCCCCTACCCTCAATATCTGGCCTAGGGAGATTAGAGTATCGGTCGA | 4.35
ACCTGGAACTGAAAGAGACCTTTGACATCAGCCTAGGGAGATTAGAGTATCGGTCGA | 4.5
CTGCCAAATATTGGGCAATGCTAGGTCTTTGCCTAGGGAGATTAGAGTATCGGTCGA | -0.788
GTGAGTGGACTTTGGTCCTGGTCAGACTTGGCCTAGGGAGATTAGAGTATCGGTCGA | 5.76
